Results as given in PubChem BioAssay AID1159580 (chemical genetic matrix, 2015).
Where “and” joins values, the source holds several entries; their conditions need not be identical. Equal values may be shown once. Screen size: about 5,500 compounds; about 2,000 (36%) were called active. Inconclusive results (about 18%) are left out. Rule as the data show it: active = normalized growth mostly below about 0.91 (no sharp cut-off); inconclusive = no clear call, values can overlap the other calls; inactive = mostly above about 0.92. Some of the results follow.

Assay: chemical genetic growth profiling, strain panel (AID 1159580);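 also: tested at 20 µM; growth read once vehicle control cultures reached saturation at 30 °C; 1 = growth at the plate median or of vehicle wells; lower values mean less growth of the strain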
Details: growth OD

Measured: normalized growth

CCn1cc(C(=O)O)c(=O)c2cc(F)c(N3CCNC(C)C3)c(F)c21 (stereo not given)
inactive: S. cerevisiae deletion strains, locus YJR075W, strain HOC1, stronger effect = lower value 0.991 and 0.993 | S. cerevisiae deletion strains, locus YKL009W, strain mrt4, stronger effect = lower value 0.979 | S. cerevisiae deletion strains, locus YKL068W, stronger effect = lower value 0.981 | S. cerevisiae deletion strains, locus YKL085W, strain MDH1 (second series), stronger effect = lower value 0.985 | S. cerevisiae deletion strains, locus YKL085W, strain MDH1, stronger effect = lower value 0.985 | S. cerevisiae deletion strains, locus YKL160W, strain elf1, stronger effect = lower value 0.943 | S. cerevisiae deletion strains, locus YKL190W, strain CNB1, stronger effect = lower value 0.995 | S. cerevisiae deletion strains, locus YKR001C, strain vps1, stronger effect = lower value 0.993 | S. cerevisiae deletion strains, locus YKR026C, strain gcn3, stronger effect = lower value 0.996 | S. cerevisiae deletion strains, locus YKR091W, strain srl3, stronger effect = lower value 0.982 | S. cerevisiae deletion strains, locus YLL001W, strain dnm1, stronger effect = lower value 0.985 | S. cerevisiae deletion strains, locus YLL026W, stronger effect = lower value 0.99 | S. cerevisiae deletion strains, locus YLL041C, strain sdh2, stronger effect = lower value 0.975 | S. cerevisiae deletion strains, locus YLR027C, strain aat2, stronger effect = lower value 0.992 | S. cerevisiae deletion strains, locus YLR039C, strain RIC1, stronger effect = lower value 0.973 | S. cerevisiae deletion strains, locus YLR058C, strain SHM2, stronger effect = lower value 0.995 | S. cerevisiae deletion strains, locus YLR102C, strain apc9, stronger effect = lower value 0.986 | S. cerevisiae deletion strains, locus YLR113W, strain HOG1, stronger effect = lower value 1.06 | S. cerevisiae deletion strains, locus YLR221C, strain rsa3, stronger effect = lower value 1 | S. cerevisiae deletion strains, locus YLR258W, strain gsy2, stronger effect = lower value 0.98 | S. cerevisiae deletion strains, locus YLR262C, strain YPT6 (second series), stronger effect = lower value 0.996 | S. cerevisiae deletion strains, locus YLR262C, strain YPT6, stronger effect = lower value 0.979 | S. cerevisiae deletion strains, locus YLR268W, strain sec22, stronger effect = lower value 0.988 | S. cerevisiae deletion strains, locus YLR320W, strain mms22, stronger effect = lower value 0.961 | S. cerevisiae deletion strains, locus YLR330W, strain CHS5, stronger effect = lower value 0.982 | S. cerevisiae deletion strains, locus YLR342W, strain FKS1 (second series), stronger effect = lower value 0.951 | S. cerevisiae deletion strains, locus YLR342W, strain FKS1, stronger effect = lower value 0.957 | S. cerevisiae deletion strains, locus YLR357W, strain rsc2, stronger effect = lower value 0.919 | S. cerevisiae deletion strains, locus YLR370C, strain arc18, stronger effect = lower value 0.965 | S. cerevisiae deletion strains, locus YLR371W, strain rom2, stronger effect = lower value 0.992 | S. cerevisiae deletion strains, locus YLR384C, strain iki3, stronger effect = lower value 0.964 | S. cerevisiae deletion strains, locus YLR418C, strain cdc73, stronger effect = lower value 0.892 | S. cerevisiae deletion strains, locus YML016C, strain PPZ1, stronger effect = lower value 0.991 | S. cerevisiae deletion strains, locus YML032C, strain rad52, stronger effect = lower value 0.994 | S. cerevisiae deletion strains, locus YML120C, strain ndi1, stronger effect = lower value 0.993 | S. cerevisiae deletion strains, locus YML124C, strain tub3, stronger effect = lower value 0.996 | S. cerevisiae deletion strains, locus YMR058W, strain fet3, stronger effect = lower value 0.994 | S. cerevisiae deletion strains, locus YMR078C, strain ctf18, stronger effect = lower value 0.982 | S. cerevisiae deletion strains, locus YMR125W, strain sto1, stronger effect = lower value 0.961 | S. cerevisiae deletion strains, locus YMR129W, stronger effect = lower value 0.971 | S. cerevisiae deletion strains, locus YMR205C, strain PFK2, stronger effect = lower value 0.985 | S. cerevisiae deletion strains, locus YMR223W, strain ubp8, stronger effect = lower value 0.976 | S. cerevisiae deletion strains, locus YMR231W, strain pep5, stronger effect = lower value 0.984 | S. cerevisiae deletion strains, locus YMR263W, strain SAP30, stronger effect = lower value 1 | S. cerevisiae deletion strains, locus YMR307W, strain GAS1, stronger effect = lower value 1.01 | S. cerevisiae deletion strains, locus YNL067W, strain RPL9B, stronger effect = lower value 1.03 | S. cerevisiae deletion strains, locus YNL071W, strain lat1, stronger effect = lower value 0.977 | S. cerevisiae deletion strains, locus YNL128W, strain TEP1, stronger effect = lower value 0.964 | S. cerevisiae deletion strains, locus YNL153C, strain GIM3, stronger effect = lower value 1.06 | S. cerevisiae deletion strains, locus YNL175C, strain NOP13, stronger effect = lower value 0.998 | S. cerevisiae deletion strains, locus YNL183C, strain NPR1, stronger effect = lower value 0.962 | S. cerevisiae deletion strains, locus YNL197C, strain WHI3, stronger effect = lower value 1 | S. cerevisiae deletion strains, locus YNL209W, strain ssb2, stronger effect = lower value 0.965 | S. cerevisiae deletion strains, locus YNL224C, strain SQS1, stronger effect = lower value 0.994 | S. cerevisiae deletion strains, locus YNL233W, strain BNI4, stronger effect = lower value 1.03 | S. cerevisiae deletion strains, locus YNL248C, strain rpa49, stronger effect = lower value 0.926 | S. cerevisiae deletion strains, locus YNL250W, strain rad50, stronger effect = lower value 0.943 | S. cerevisiae deletion strains, locus YNL271C, strain bni1, stronger effect = lower value 0.992 | S. cerevisiae deletion strains, locus YNL298W, strain CLA4, stronger effect = lower value 0.988 | S. cerevisiae deletion strains, locus YNL307C, strain MCK1, stronger effect = lower value 0.984 | S. cerevisiae deletion strains, locus YNL322C, strain KRE1 (second series), stronger effect = lower value 0.964 | S. cerevisiae deletion strains, locus YNL322C, strain KRE1, stronger effect = lower value 1.02 | S. cerevisiae deletion strains, locus YNR049C, strain mso1, stronger effect = lower value 0.975 | S. cerevisiae deletion strains, locus YNR052C, strain pop2, stronger effect = lower value 0.989 | S. cerevisiae deletion strains, locus YOL006C, strain TOP1, stronger effect = lower value 1.08 | S. cerevisiae deletion strains, locus YOL012C, strain htz1 1.44 | S. cerevisiae deletion strains, locus YOL147C, strain pex11, stronger effect = lower value 0.985 | S. cerevisiae deletion strains, locus YOR001W, strain rrp6, stronger effect = lower value 1 | S. cerevisiae deletion strains, locus YOR061W, strain CKA2, stronger effect = lower value 0.993 | S. cerevisiae deletion strains, locus YOR069W, strain VPS5, stronger effect = lower value 0.988 | S. cerevisiae deletion strains, locus YOR070C, strain gyp1, stronger effect = lower value 0.985 | S. cerevisiae deletion strains, locus YOR080W, strain dia2, stronger effect = lower value 0.972 | S. cerevisiae deletion strains, locus YOR083W, strain WHI5 (second series), stronger effect = lower value 0.992 | S. cerevisiae deletion strains, locus YOR083W, strain WHI5, stronger effect = lower value 0.897 | S. cerevisiae deletion strains, locus YOR106W, strain vam3, stronger effect = lower value 0.931 | S. cerevisiae deletion strains, locus YOR136W, strain idh2, stronger effect = lower value 0.998 | S. cerevisiae deletion strains, locus YOR144C, strain elg1, stronger effect = lower value 0.992 | S. cerevisiae deletion strains, locus YOR184W, strain ser1, stronger effect = lower value 0.988 | S. cerevisiae deletion strains, locus YOR231W, strain MKK1, stronger effect = lower value 1.04 | S. cerevisiae deletion strains, locus YOR265W, strain rbl2, stronger effect = lower value 0.972 | S. cerevisiae deletion strains, locus YOR270C, strain vph1, stronger effect = lower value 0.982 | S. cerevisiae deletion strains, locus YOR290C, strain snf2, stronger effect = lower value 0.968 | S. cerevisiae deletion strains, locus YOR316C, strain cot1, stronger effect = lower value 1 | S. cerevisiae deletion strains, locus YPL051W, strain arl3, stronger effect = lower value 0.971 | S. cerevisiae deletion strains, locus YPL055C, strain LGE1, stronger effect = lower value 0.985 | S. cerevisiae deletion strains, locus YPL078C, strain atp4, stronger effect = lower value 0.957 | S. cerevisiae deletion strains, locus YPL106C, strain sse1, stronger effect = lower value 0.939 | S. cerevisiae deletion strains, locus YPL240C, strain hsp82, stronger effect = lower value 0.983 | S. cerevisiae deletion strains, locus YPL256C, strain CLN2, stronger effect = lower value 1.04 | S. cerevisiae deletion strains, locus YPR119W, strain clb2, stronger effect = lower value 0.993 | S. cerevisiae deletion strains, locus YPR141C, strain kar3, stronger effect = lower value 0.985 | S. cerevisiae deletion strains, locus YPR163C, strain tif3, stronger effect = lower value 0.986 | S. cerevisiae deletion strains, locus YPR167C, strain met16, stronger effect = lower value 0.999 | S. cerevisiae deletion strains, strain wtn01, stronger effect = lower value 0.998 | S. cerevisiae strains, strain wild type, stronger effect = lower value 0.997
